The whole screen tested about 310,000 compounds, of which about 14,000 (4.5%) showed an effect of 50% or more. Effects have a minus sign here. The sample holds strong results, similar compounds and a random draw of the others, so the mix is not that of the screen.
These compounds were tested against human ether-à-go-go-related gene (hERG) potassium channel (human, UniProt Q12809) (assay: primary screen, population patch clamp on CHO cells stably expressing hERG; higher = less effect of the substance).
human ether-à-go-go-related gene (hERG) potassium channel, sequence (Q12809 whole entry, looked up): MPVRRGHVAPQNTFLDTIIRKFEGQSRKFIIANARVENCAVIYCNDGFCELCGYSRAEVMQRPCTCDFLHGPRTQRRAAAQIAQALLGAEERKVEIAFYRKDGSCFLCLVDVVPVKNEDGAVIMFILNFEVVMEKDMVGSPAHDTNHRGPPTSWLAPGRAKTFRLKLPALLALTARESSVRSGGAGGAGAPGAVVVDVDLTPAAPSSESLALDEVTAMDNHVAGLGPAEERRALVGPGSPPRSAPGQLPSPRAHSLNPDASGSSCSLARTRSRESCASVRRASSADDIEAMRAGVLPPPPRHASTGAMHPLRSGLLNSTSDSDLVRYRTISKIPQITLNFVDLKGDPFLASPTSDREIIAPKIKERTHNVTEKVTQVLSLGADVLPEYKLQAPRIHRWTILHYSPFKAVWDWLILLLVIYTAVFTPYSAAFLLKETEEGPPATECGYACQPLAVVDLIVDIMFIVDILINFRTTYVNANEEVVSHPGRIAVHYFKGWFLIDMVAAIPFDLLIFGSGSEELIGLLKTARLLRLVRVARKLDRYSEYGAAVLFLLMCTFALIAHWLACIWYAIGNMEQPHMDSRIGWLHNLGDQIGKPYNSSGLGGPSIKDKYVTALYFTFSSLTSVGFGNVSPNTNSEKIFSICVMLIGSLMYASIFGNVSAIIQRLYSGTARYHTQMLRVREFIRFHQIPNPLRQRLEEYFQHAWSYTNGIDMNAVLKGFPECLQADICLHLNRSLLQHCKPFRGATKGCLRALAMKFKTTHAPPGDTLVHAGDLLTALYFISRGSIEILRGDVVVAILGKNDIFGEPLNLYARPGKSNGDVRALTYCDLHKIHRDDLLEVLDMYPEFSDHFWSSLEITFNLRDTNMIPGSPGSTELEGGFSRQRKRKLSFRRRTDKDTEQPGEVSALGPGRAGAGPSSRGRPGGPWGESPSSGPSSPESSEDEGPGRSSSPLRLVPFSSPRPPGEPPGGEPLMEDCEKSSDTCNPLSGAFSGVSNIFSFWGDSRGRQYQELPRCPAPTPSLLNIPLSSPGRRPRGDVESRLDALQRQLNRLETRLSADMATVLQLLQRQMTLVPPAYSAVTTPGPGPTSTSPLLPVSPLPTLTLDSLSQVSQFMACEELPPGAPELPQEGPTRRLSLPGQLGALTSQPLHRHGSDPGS
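Note: peak tail current of the secondary pulse compared with the same well before compound.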

Compound	hERG current change (%, negative = inhibition) at 10uM [%]
CC1CC1C(=O)OCC(=O)Nc1cccc(S(=O)(=O)NC2=NCCCCC2)c1 (stereo not shown)	-7.64
O=C(Nc1ccc(C(=O)NCCCN2CCN(c3ccc(F)cc3)CC2)cc1)C1=CSCCO1	-54
O=C(CCC1CCCC1)NCc1cccs1	13.9
CN(C)c1ccc(CNc2ncc(Br)cc2Br)cc1	-3.62
O=C(NCc1ccc2c(c1)OCO2)C1CCCN1C(=O)Nc1cccc(Cl)c1 (stereo not shown)	-25.4
COc1ccccc1N1CCN(C2CCCN(C(=O)CC(F)(F)F)C2)CC1 (stereo not shown)	12.4
COc1ccc(CCn2c(=N)c(C(=O)NCC3CCCO3)cc3c(=O)n4cccc(C)c4nc32)cc1 (stereo not shown)	-79.7
COc1cc(C(=O)Nc2ncccc2C)ccc1OCC(=O)N1CCOCC1	-4.78
Cc1cccn2c(=O)c3cc(C(=O)O)n(C)c3nc12	6.65
O=C(O)CCS(=O)(=O)c1ccc(-c2ccccc2)cc1	19.3
CC(=O)c1ccc(S(=O)(=O)N(C)CC(=O)Nc2ccc(C)cc2)cc1	-0.949
Cc1onc(-c2c(Cl)cccc2Cl)c1C(=O)N1CCN(c2ccccc2F)CC1	7.58
CCn1c(SC(C)C)nnc1C1CCN(S(=O)(=O)c2ccc(OC)cc2)CC1	-20.6
CN(CCC1CCOCC1)Cc1cn[nH]c1-c1ccc(-c2ccccc2)cc1	-62.6
CC12CCC(C(=O)Nc3nc4ccccc4s3)(OC1=O)C2(C)C (stereo not shown)	2.26
CCCCSCCCNC(=S)Nc1ccccc1C	5.08
CSc1scc2c1-c1nc(SCC(=O)C(C)(C)C)ncc1CC2	11
CCn1c2ccccc2c2cc(NC(=O)c3cccc(OC)c3)ccc21	13.9
Cc1ccc2[nH]c(-c3cccc(N)c3)cc2c1	18.4
CC(=O)Nc1ccc(Nc2c3ccccc3nc3ccccc23)cc1	-55.7

Compound	hERG current change (%, negative = inhibition) at 10uM [%]
CCOc1ccc(CN(C(=O)/C=C/c2ccco2)C2CCS(=O)(=O)C2)cc1 (stereo not shown)	-31.6
CC(CCc1ccccc1)NC(=O)CNc1cccc([N+](=O)[O-])c1 (stereo not shown)	-30.1
CNC(=O)C(=O)NCCCN1CCOCC1	7.92
CCN1CCC(N2CCN(c3ccccc3OC)CC2)CC1	11.7
O=C(COC(=O)CCCN1C(=O)c2ccccc2C1=O)Nc1cc(Cl)cc(Cl)c1	-3.11
NC(=O)C1CCCN(C(=O)c2ccc(Cl)cc2)C1 (stereo not shown)	6.59
O=C(CSc1nc2ccccc2c(=O)n1-c1ccc(F)c(Cl)c1)Nc1cccc(S(=O)(=O)N2CCOCC2)c1	21.8
S=C(Nc1ccc(Br)cc1)Nc1ccc2c(c1)OCCO2	20.5
Cc1ccc2cc(C(=O)O)c(C)nc2c1	11.6
O=C(O)c1cc2cc(F)ccc2[nH]1	16.2
Cc1c(Cl)cccc1NC(=S)N1CCN(Cc2ccccc2)CC1	-3.12
COc1cccc(NC(=O)CN(C)C(=O)c2oc3c(ccc4ccccc43)c2C)c1	-0.74
O=C(/C=C/c1cccs1)N1CCN(c2ccccc2)CC1	1.88
COc1ccc(F)cc1C(=O)C1CCCN(Cc2c[nH]c3ccccc23)C1 (stereo not shown)	-63.8
CC(C)C1NC(=S)N(Cc2ccccc2)C1=O (stereo not shown)	5.2
Cc1ccc(Nc2cc(C)nc3ccccc23)c(C)c1	-42.8
CCS(=O)(=O)N1CCCC(C(=O)c2ccc(OC)cc2C)C1 (stereo not shown)	28.9
COc1cc(COCC(O)CN2CCN(CCN3C(=O)c4cccc5cccc(c45)C3=O)CC2)cc(OC)c1OC.Cl (stereo not shown)	-62
O=C(c1ccc(Br)o1)N1CCN(c2ccc3nnc(-c4ccc(F)cc4)n3n2)CC1	-46.4
COC(=O)CC1SCCNC1=O (stereo not shown)	9.08

Compound	hERG current change (%, negative = inhibition) at 10uM [%]
COC(=O)c1[nH]c2cc(OC)ccc2c1NC(=O)CCN1CCN(c2ccccc2)CC1	-67
O=C1CC[C@@H](CN(Cc2ccccn2)Cc2nc(-c3ccc(C(F)(F)F)cc3)no2)N1	-62.7
O=C(CSc1n[nH]c(-c2ccco2)n1)Nc1ccccc1	-20.4
O=C(N/C(=C\c1ccc(F)cc1)C(=O)N1CCCCCC1)c1ccccc1	-11.6
Cc1ccc(OCC(O)CN2CCOCC2)cc1C.Cl (stereo not shown)	17.7
CCCCOc1ccccc1N1CCN(CCCN2C(=O)C3CCCN3C2=O)CC1.Cl (stereo not shown)	-56.7
COc1ccc(-c2cc(C(F)(F)F)nc(SCC(=O)NCc3cccs3)n2)cc1OC	-3.84
CCCCC/S(CC1CC1(Cl)Cl)=N\S(=O)(=O)c1ccc(C)cc1 (stereo not shown)	15.8
CC/C(CC(c1ccccc1)c1c(O)c2ccccc2oc1=O)=N\NC(N)=S (stereo not shown)	2.2
CN(C)S(=O)(=O)c1ccc(C(=O)OCC(=O)Nc2cccnc2Cl)cc1	1.64
Cc1cc(NC(=O)CSc2ccccn2)no1	11.3
COCCn1c(Cc2ccccc2)nnc1SCC(=O)Nc1cc(C)on1	-5.36
CCCN1CCC(=O)N(CCO)CC1	-3.79
Cc1ccc(S(=O)(=O)Cn2nnnc2C(CC(C)C)N2CCC(C(N)=O)CC2)cc1 (stereo not shown)	-12.2
Cc1cccc(Nc2ncnc3ccccc23)c1.Cl	-5.93
O=C(CN(C1CCCCC1)S(=O)(=O)c1ccc(Cl)cc1)NCc1ccncc1	-69.8
O=C(c1ccc(OC2CCN(CCO)CC2)cc1)N1CCCC1	18.1
COc1cccc(/C=C2/Sc3ccc(C(=O)NCCN4CCCCCC4)cc3NC2=O)c1	-47.3

From publication PMC4336329 (PLoS ONE, 2015)
